The source made the active and inactive calls.
Tests used:
[1] = binders of probe aFSTL3 on microarray, primary screen, stem cell growth factor project, biochemical, small-molecule microarray, fluorescence 635/667 (AID 1064); details: higher = more signal;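 also: measures binding of the biotinylated anti-FSTL3 antibody to printed compounds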
[2] = binders from COS7 lysate, DM2A8 probe, primary screen, torsin A project, cell lysate, small-molecule microarray, fluorescence 635/667 (AID 1065); details: higher = more signal, COS7 lysate expressing mutant human TOR1A
[3] = binders of probe aFGF2 on microarray, primary screen, stem cell growth factor project, biochemical, small-molecule microarray, fluorescence 635/667 (AID 1067); details: higher = more signal;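 also: measures binding of biotinylated aFGF2 protein to printed compounds on slides; z-score merges feature fluorescence and signal-to-noise across triplicate slides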
[4] = binders of probe aFGF10 on microarray, primary screen, stem cell growth factor project, biochemical, small-molecule microarray, fluorescence 635/667 (AID 1071); details: higher = more signal;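 also: score merges 667 nm spot intensity and signal to noise from triplicate slides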
[5] = target: Neurogenic locus notch homolog protein 2 (Homo sapiens) (UniProt Q04721); assay: Notch2 binders on small-molecule microarrays, primary screen, biochemical, small-molecule microarray, 635 nm fluorescence, stem cell growth factors (AID 1073); details: Notch2 binding, higher = more signal
Chain of Neurogenic locus notch homolog protein 2 (Homo sapiens) (Q04721 whole entry, looked up, canonical isoform): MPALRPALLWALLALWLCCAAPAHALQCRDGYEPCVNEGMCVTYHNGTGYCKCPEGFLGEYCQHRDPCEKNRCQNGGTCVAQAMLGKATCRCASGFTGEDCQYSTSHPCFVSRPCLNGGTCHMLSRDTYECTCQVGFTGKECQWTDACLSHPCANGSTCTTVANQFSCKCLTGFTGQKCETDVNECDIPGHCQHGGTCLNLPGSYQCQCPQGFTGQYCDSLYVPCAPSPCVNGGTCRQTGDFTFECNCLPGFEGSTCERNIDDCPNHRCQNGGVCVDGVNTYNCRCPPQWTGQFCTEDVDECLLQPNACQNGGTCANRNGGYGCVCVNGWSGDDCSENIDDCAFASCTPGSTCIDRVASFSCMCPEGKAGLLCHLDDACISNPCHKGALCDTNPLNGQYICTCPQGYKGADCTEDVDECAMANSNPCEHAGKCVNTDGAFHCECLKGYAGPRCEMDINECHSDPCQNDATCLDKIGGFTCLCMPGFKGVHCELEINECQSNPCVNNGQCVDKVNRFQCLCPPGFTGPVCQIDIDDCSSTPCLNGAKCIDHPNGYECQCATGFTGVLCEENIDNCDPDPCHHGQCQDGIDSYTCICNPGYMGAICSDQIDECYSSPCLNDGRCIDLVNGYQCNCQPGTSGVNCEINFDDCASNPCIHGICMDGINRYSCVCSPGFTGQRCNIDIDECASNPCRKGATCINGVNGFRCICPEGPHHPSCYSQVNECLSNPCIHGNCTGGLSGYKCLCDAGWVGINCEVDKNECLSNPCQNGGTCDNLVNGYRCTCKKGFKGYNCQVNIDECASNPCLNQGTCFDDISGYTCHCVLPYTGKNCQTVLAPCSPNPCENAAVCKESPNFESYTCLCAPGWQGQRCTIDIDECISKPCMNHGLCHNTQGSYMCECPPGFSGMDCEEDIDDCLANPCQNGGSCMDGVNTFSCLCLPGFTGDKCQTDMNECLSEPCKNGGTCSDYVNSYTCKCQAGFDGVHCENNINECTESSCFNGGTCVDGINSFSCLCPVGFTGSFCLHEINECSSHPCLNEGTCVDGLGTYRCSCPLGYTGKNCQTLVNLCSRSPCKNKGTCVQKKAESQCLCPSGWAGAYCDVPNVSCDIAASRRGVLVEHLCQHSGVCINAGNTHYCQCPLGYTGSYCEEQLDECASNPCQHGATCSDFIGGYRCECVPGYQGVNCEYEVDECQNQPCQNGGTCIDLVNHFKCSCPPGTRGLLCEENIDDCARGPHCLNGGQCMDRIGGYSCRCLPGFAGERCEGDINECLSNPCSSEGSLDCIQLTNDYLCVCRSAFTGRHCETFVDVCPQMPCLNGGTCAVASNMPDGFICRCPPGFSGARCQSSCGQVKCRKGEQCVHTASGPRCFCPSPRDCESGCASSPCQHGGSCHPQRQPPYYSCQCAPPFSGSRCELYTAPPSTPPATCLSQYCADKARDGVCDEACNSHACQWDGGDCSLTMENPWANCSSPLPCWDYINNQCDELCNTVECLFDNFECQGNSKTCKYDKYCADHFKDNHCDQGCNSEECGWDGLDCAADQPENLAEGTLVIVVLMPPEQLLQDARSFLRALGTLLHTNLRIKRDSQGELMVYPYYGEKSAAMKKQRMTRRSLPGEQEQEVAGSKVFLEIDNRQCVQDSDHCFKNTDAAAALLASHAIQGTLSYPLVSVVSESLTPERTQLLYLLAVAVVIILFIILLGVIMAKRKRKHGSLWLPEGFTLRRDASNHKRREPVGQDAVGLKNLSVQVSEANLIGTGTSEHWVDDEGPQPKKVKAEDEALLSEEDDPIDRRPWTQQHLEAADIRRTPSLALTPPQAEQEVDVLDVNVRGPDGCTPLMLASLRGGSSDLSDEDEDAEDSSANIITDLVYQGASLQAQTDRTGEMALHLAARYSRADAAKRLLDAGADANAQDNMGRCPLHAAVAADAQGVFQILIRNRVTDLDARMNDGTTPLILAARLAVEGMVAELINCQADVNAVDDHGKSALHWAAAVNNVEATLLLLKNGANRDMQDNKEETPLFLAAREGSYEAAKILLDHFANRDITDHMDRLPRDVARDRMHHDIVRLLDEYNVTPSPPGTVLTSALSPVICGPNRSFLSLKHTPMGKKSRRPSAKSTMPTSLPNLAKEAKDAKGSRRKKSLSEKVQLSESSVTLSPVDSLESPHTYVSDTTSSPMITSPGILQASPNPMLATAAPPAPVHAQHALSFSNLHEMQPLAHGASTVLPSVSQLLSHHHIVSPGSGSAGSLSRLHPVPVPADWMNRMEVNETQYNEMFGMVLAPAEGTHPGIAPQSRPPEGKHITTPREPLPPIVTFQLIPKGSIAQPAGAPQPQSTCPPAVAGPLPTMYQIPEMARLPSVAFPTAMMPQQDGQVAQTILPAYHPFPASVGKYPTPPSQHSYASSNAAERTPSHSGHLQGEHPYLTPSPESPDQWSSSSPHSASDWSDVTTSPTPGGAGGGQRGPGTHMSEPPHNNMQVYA

[6] = target: Pro-neuregulin-1, membrane-bound isoform (Homo sapiens) (UniProt Q02297); assay: NRG1 binders on small-molecule microarrays, primary screen, psychiatric disease protein project, biochemical, small-molecule microarray, fluorescence 635/667 (AID 1075); details: NRG1 binding, 635 nm fluorescence, higher = more signal;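 also: score combines 667 nm spot fluorescence with signal to noise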
Chain of Pro-neuregulin-1, membrane-bound isoform (Homo sapiens) (Q02297 whole entry, looked up, the tested form may be a part, canonical isoform): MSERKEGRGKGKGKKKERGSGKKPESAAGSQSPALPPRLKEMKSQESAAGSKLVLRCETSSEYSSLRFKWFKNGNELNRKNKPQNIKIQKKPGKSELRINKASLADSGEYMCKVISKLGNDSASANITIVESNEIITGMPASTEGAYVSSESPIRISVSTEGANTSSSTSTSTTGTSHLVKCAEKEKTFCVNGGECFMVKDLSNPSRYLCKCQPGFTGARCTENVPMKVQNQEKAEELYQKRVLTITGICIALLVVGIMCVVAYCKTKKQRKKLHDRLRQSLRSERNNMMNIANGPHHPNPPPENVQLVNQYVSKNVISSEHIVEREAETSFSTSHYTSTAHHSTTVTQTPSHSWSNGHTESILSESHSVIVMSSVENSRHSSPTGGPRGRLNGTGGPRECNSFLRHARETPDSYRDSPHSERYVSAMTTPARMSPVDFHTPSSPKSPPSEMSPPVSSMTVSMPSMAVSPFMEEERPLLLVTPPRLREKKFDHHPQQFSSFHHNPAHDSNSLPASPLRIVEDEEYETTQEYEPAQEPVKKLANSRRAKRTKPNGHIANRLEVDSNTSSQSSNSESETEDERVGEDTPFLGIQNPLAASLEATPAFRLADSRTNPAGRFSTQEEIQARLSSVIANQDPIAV

[7] = system: Neuregulin-1 EGF-like domain; assay: binders of neuregulin-1 EGF-like domain, primary screen, biochemical, small-molecule microarray, 635 nm fluorescence (AID 1081); details: small-molecule microarray binding, higher = more signal;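 also: binding of the protein to compounds printed on small-molecule microarray slides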
[8] = FRG1 promoter luciferase signal modulators, primary screen, FRG1 inhibition for FSHD, cell-based, C2C12 myotubes, firefly/Renilla luciferase, luminescence (AID 1084); details: higher = more signal, called active from +8 up or from −8 down
[9] = binders of probe aFST on microarray, primary screen, stem cell growth factor project, biochemical, small-molecule microarray, fluorescence 635/667 (AID 1086); details: higher = more signal;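 also: score merges 667 nm fluorescence with signal-to-noise of each printed compound spot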
[10] = binders of probe aHhip on microarray, primary screen, stem cell growth factor project, biochemical, small-molecule microarray, fluorescence 635/667 (AID 1087); details: higher = more signal;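 also: score merges spot fluorescence at 667nm with spot signal to noise ratio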

Row | SMILES | composite z-score [1] | composite z-score [2] | composite z-score [3] | composite z-score [4] | composite z-score [5] | composite z-score [6] | composite z-score [7] | z-score [8] | composite z-score [9] | composite z-score [10]
1 | CN1C(=O)C2C=CC(C(O)C#Cc3ccccc3)N(N3CCCCC3)C2C1=O (stereo not given) | 0.819 | 1.34 | 0.454 | 0.762 | 1.44 | 1.19 | 1.19 | -0.995 (inactive) | 1.16 | -0.0655
2 | COC(=O)[C@@]1(Cc2ccccc2)[C@H]2c3cc(C(=O)N(C)C)n(Cc4ccsc4Br)c3C[C@H]2CN1C(=O)c1ccccc1 | 0.102 | 0.106 | 0.215 | 0.746 | 1.61 | 0.823 | 1.12 | 0.332 (inactive) | 1.67 | -0.113
3 | C=CC[C@]1(C(=O)NCCCOC)N=C(c2ccc(OCCCO)cc2)O[C@H]1c1ccccc1CN=[N+]=[N-] | 1.07 | 0.717 | -0.0981 | 0.807 | 1.49 | 1.3 | 1.08 | 0.373 (inactive) | 0.952 | 0.335
4 | O=C1C[C@]2(c3ccc([N+](=O)[O-])cc3)C(=O)N(CC(F)(F)F)c3cc(CO)ccc3[C@H]2N1C1CCCCC1 | 0.342 | -0.819 | -0.148 | -0.91 | -0.488 | -0.722 | -1.5 | 0.0655 (inactive) | -0.167 | -0.226
5 | COC(=O)[C@@]1(Cc2ccc(OC)cc2)[C@H]2c3cc(C(=O)N(C)C)n(C)c3C[C@H]2CN1C(=O)c1ccccc1 | 0.32 | 0.35 | 0.24 | 0.759 | 1.66 | 1.85 | 1.18 | 1.76 (inactive) | 1.48 | 0.658
6 | COC(=O)c1c(CC[C@@H](CO)NC(=O)NCCn2cc(C3(O)CCCC3)nn2)oc(C(C)=O)c1C(=O)OC | -0.465 | 0.24 | 0.127 | 0.173 | -0.119 | 0.718 | 0.685 | -0.598 (inactive) | -0.204 | -0.184
7 | CCCC[C@@H]1C[C@H]1[C@@H](NC(=O)c1ccco1)c1ccc(-c2ccccc2)cc1 | -0.207 | -0.194 | -0.176 | 0.203 | 0.571 | -0.343 | 1.02 | 1.85 (inactive) | 0.425 | 0.0922
8 | CC(C)C[C@@H]1NC(=O)[C@H](C(C)C)NC(=O)[C@@]23C(=O)N[C@@H](Cc4ccccc4)C2[C@H](C)[C@@]2(C)O[C@H]2C3/C=C/CC/C=C/CNC1=O (stereo not given in full) | -0.368 | 0.0032 | -0.144 | 0.518 | 0.729 | 0.133 | 1.02 | -0.537 (inactive) | 0.0815 | -0.0061
9 | CCC[C@@H]1C[C@@]1(CCC)[C@@H](NC(=O)c1ccccc1)c1cccc(Cl)c1 | 1.63 | 0.249 | 0.783 | 0.948 | 1.47 | 0.753 | 1.09 | 0.379 (inactive) | 2.29 | 0.53
10 | COCCCNC(=O)[C@]1(CCC(=O)OC(C)(C)C)N=C(c2ccc(OCCCO)cc2)O[C@@H]1c1ccccc1CN=[N+]=[N-] | 0.175 | 1.19 | 0.042 | 1.27 | 0.96 | 0.732 | 1.41 | 4.82 (inactive) | 0.728 | 0.107
11 | C[N+](C)(C)CCCCNC(=O)[C@H]1C[C@H]2C(=O)N3CCC[C@H]3C(=O)N2[C@H]1c1cccc(OCCO)c1 | 0.397 | 0.442 | -0.154 | -0.194 | -0.568 | -0.235 | 0.807 | 2.19 (inactive) | 0.412 | 0.0053
12 | CC(C)NC(=O)[C@@]1(C)c2ccccc2C(=O)N(Cc2cc(C(F)(F)F)cc(C(F)(F)F)c2)[C@H]1c1ccc(CO)cc1 | 0.43 | -1.42 | -0.128 | -0.477 | -0.753 | 0.353 | 1.27 | -1.38 (inactive) | -0.213 | -0.374
13 | Oc1ccc2cc[n+](Cc3sc4ccccc4c3Cl)cc2c1 | 0.997 | -0.466 | -0.0976 | -0.299 | -0.308 | -0.159 | 1.64 | 1.7 (inactive) | 0.031 | 0.16
14 | C=CCC(OC(C)=O)[C@@H]1[C@@H](N(Cc2ccc(-c3ccccc3)cc2)C(=O)c2cccc3ccccc23)c2cc(OCCCO)ccc2N1C(=O)c1ccc(-c2ccccc2)cc1 (stereo not given in full) | 0.103 | 0.177 | 0.0521 | 0.19 | 0.0198 | -0.0375 | -0.159 | -1.45 (inactive) | 0.461 | -0.0006
15 | CC(C)=CCCC(C)=CC(O)C1C=CC2C(=O)N(C)C(=O)C2N1Nc1ccccc1 (stereo not given) | 0.0019 | 0.708 | 0.231 | 0.942 | 1.6 | 1.72 | 1.2 | -1.04 (inactive) | 1.24 | -0.159
16 | COCCCNC(=O)[C@@]1(C)c2ccccc2C(=O)N(C(C)C)[C@H]1c1ccc(CO)cc1 | -0.427 | 0.512 | -0.0996 | -0.0442 | 0.552 | 0.302 | 1.48 | 0.214 (inactive) | 0.114 | 0.0201

Row | SMILES | composite z-score [1] | composite z-score [2] | composite z-score [3] | composite z-score [4] | composite z-score [5] | composite z-score [6] | composite z-score [7] | z-score [8] | composite z-score [9] | composite z-score [10]
17 | CC1(C)[C@@H]2CC(C(O)C3C=CC4C(=O)N(c5ccccc5)C(=O)C4N3Nc3ccc([N+](=O)[O-])cc3)=C[C@H]1C2 (stereo not given in full) | -0.204 | 0.325 | -0.0834 | 0.873 | 1.7 | 1.88 | 1.2 | -1.08 (inactive) | 0.352 | -0.0852
18 | COc1ccc(C#Cc2ccc3c(c2)[C@]2(C(=O)N3)[C@H](C(=O)Nc3nc4ccccc4s3)[C@H]3C(=O)O[C@H](c4ccccc4)[C@H](c4ccccc4)N3[C@@H]2c2ccc(O)cc2)cc1 | -0.433 | 0.923 | 0.0956 | 1.13 | 1.29 | 1.38 | 1.34 | 1.46 (inactive) | 1.36 | -0.511
19 | O=C1NC(=O)C2C1C=CC(C(O)c1cc(C(F)(F)F)cc(C(F)(F)F)c1)N2Nc1ccccn1 (stereo not given) | -0.119 | 0.134 | -0.0524 | 0.121 | 0.312 | 0.969 | 1.03 | 0.589 (inactive) | 0.138 | -0.0726
20 | COc1ccc([Si](C)(C)[C@H]2[C@H](CC(=O)N3Cc4ccccc4C[C@H]3CO)O[C@@]3(C(=O)N(Cc4cccc(N5CCC5=O)c4)c4ccccc43)[C@@H]2C)cc1 | -0.26 | 0.479 | -0.07 | 0.726 | 0.793 | 0.871 | 1.29 | -2.41 (inactive) | 0.256 | -0.13
21 | CN(C)CCCCCCNC(=O)[C@H]1C[C@H]2C(=O)N[C@@H](CCCCN)C(=O)N2[C@H]1c1cccc(OCCO)c1 | 3.62 | 2.48 | 0.898 | 1.15 | 1.65 | 2.67 | 1.55 | 3.88 (inactive) | 3.58 | 3.28
22 | COc1cc(C(O)C2C=CC3C(=O)NC(=O)C3N2Nc2ccccn2)cc(OC)c1OC (stereo not given) | -0.184 | 0.299 | 0.0353 | 0.52 | 1.4 | 0.802 | 1.3 | 1.73 (inactive) | 0.0676 | -0.0618
23 | Cc1ccc(S[C@]2(C(=O)NCCCN(C)C)CC(=O)N(Cc3cc(C(F)(F)F)cc(C(F)(F)F)c3)[C@@H]2c2ccc(CO)cc2)cc1 | -0.16 | -0.594 | -0.159 | -0.145 | -1.28 | 0.494 | -0.624 | 0.318 (inactive) | -0.482 | -0.0645
24 | CN(C)CCCCCCNC(=O)[C@@H]1C[C@@H]2C(=O)N[C@@H](Cc3ccccc3)C(=O)N2[C@@H]1c1ccc(O)cc1 | 0.361 | 1.57 | 0.0127 | 0.439 | 0.644 | 1.07 | 1.42 | 3.06 (inactive) | 0.901 | -0.0196
25 | CC1CC/C=C\[C@H]2OC34C=CCN(C(C)(C)C)C(=O)[C@H]3N(CCO)C(=O)[C@@H]4C2C(=O)O1 (stereo not given in full) | -0.133 | 0.0564 | -0.217 | -0.749 | -1.56 | -1.02 | 0.784 | 0.0503 (inactive) | -0.529 | -0.0645
26 | Cc1ccc(N2C(=O)c3ccccc3[C@@H](C(=O)NC3CC3)[C@@H]2c2ccc(CO)cc2)nc1 | 1.17 | -0.78 | -0.149 | -1.26 | -1.63 | -1.14 | 0.058 | 0.554 (inactive) | -0.479 | -0.134
27 | CCCCC(CC)C(O)C1C=CC2C(=O)N(Cc3ccccc3)C(=O)C2N1n1cnnc1 (stereo not given) | 0.168 | -0.367 | -0.0305 | 0.175 | 0.0048 | -0.343 | 1.1 | -0.302 (inactive) | 0.246 | -0.199
28 | CCOC(=O)C[C@H]1[C@H](OC(=O)c2ccc(C(=O)c3ccccc3)cc2)[C@@H](NC(=O)c2ccc3ccccc3c2)c2cc(OCCCO)ccc2N1C(=O)Cc1ccc(OC)cc1 | -0.242 | 0.151 | -0.146 | 0.66 | 0.361 | 0.401 | 0.107 | -0.314 (inactive) | 0.441 | -0.0645
29 | C[C@@]1([C@@H](NC(=O)c2ccc(-c3ccccc3)cc2)c2ccc(Cl)cc2)C[C@H]1C1CCCCC1 | 0.512 | 0.903 | 0.276 | 0.473 | 1.43 | 1.86 | 0.883 | -0.203 (inactive) | 0.893 | 0.133
30 | CCCC[C@@H]1C[C@H]1[C@@H](NC(=O)c1ccco1)c1ccccc1C(F)(F)F | 2.82 | -0.108 | 0.806 | 0.0033 | 0.967 | 0.382 | -0.226 | 0.792 (inactive) | 2.87 | 3.61
31 | CC(C)C(CO)N1C(=O)[C@@H]2C3C(=O)OCCC/C=C\[C@H]3OC23C=CCN(CCN2CCOCC2)C(=O)[C@@H]13 (stereo not given in full) | -0.364 | -0.306 | -0.116 | -0.294 | -0.853 | -0.197 | 0.366 | 1.3 (inactive) | -0.139 | 0.0623

Reference: PubChem BioAssay
